A short description of assay [1]: blockers of polyQ-driven CASP3 activation – cell-based (AID 1583). Particulars: polyglutamine-induced caspase-3 activation, cell assay; stronger effect = higher value;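 tested at 10 µM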.
Assay [2] in a line: yeast 75Q aggregation reduction – 75Q-TubU reporter (AID 1593). Particulars: Yeast 75Q polyglutamine aggregation reporter.
Assay [3] is described as follows: restoration of touch response, mutant HTT neurons – whole organism, C. elegans mechanosensory neurons, N-terminal huntingtin (AID 1599). As to conditions: C. elegans polyQ-huntingtin mechanosensory neurons, stronger effect = higher value.
The nature of assay [4]: blockers of cytochrome c efflux from mitochondria – biochemical, purified mitochondria (AID 1603).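 Also: mouse liver mitochondria challenged with calcium chloride; signal normalized to the plate average as 100%.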 Particulars: stronger effect = lower value.
Assay [5] is described as follows: polyglutamine aggregate formation blockers (AID 1604). Particulars: polyglutamine-induced protein aggregation inhibition assay; stronger effect = higher value; tested at 2.5 µM.
Assay [6] can be described thus: glutamate transport activators, MN-1 cells, MN-1 cell line (AID 1612).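 Also: tested at 1 µM final; 0% = mean of DMSO vehicle wells on each plate; positive means more glutamate uptake than control and negative means less.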 Particulars: MN-1 motor neuron cells, stronger effect = higher value.
The nature of assay [7]: 75Q-TubH aggregate inhibition, S. cerevisiae, yeast (AID 1616). Particulars: S. cerevisiae 75Q-TubH polyglutamine aggregation suppression; stronger effect = higher value.
The nature of assay [8]: compounds altering viability of human ES cells (AID 493140).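 Also: cells exposed to compounds for four days before counting.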 As to conditions: human embryonic stem cell survival screen; stronger effect = higher value.
Assay [9] is described as follows: signal quenchers or enhancers, Cy5 substrate/SSB – biochemical, NIH Clinical Collection, E. coli SSB, artefact control for HCV NS3 helicase inhibitor project (AID 743268). Particulars: Cy5-oligo bound E. coli SSB, fluorescence interference.
Assay [10] concerns Hepatitis C virus NS3 helicase. In words: blockers of NS3h binding to DNA – biochemical, fluorescence polarization, NIH Clinical Collection, primary screen (AID 743270). Particulars: NS3 helicase binding to Cy5-dT15 DNA, stronger effect = higher value, concentration not given here. On the technique in general: In fluorescence polarisation assays a small probe gives low polarisation when free and higher when bound to something large.

The target of assay [11] is Single-stranded DNA-binding protein (Escherichia coli (strain K12)) (UniProt P0AGE0). In words: SSB-ssDNA binding inhibitors – biochemical, fluorescence polarization, NIH Clinical Collection, counter-screen for HCV NS3 helicase inhibitor project (AID 743271; in the data active = inhibition above about 28%). As to conditions: E. coli SSB-DNA binding, stronger effect = higher value, concentration not given here.
A short description of assay [12]: compounds distorting NS3 helicase fluorescence signal – biochemical, NIH Clinical Collection, artefact control for HCV NS3 helicase inhibitor project (AID 743272).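 Also: HCV NS3 helicase with a Cy5 labelled single stranded DNA probe.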 Particulars: fluorescence interference counterscreen, HCV NS3 helicase assay; stronger effect = lower value. In general terms: A counterscreen serves to expose hits that act by an unwanted route or on another target.

Assay [13] is described as follows: modulation of C. elegans fzo-1 (AID 1259413).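 Also: fzo-1 mutant C. elegans worms in liquid wells.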 Particulars: C. elegans fzo-1 modulator screen, mean read-out; stronger effect = higher value.
Assay [14] deals with Mitogen-activated protein kinase 7 (Homo sapiens) (UniProt Q13164). The assay is described as follows: Gal4-ERK5 driven luciferase induction – cell-based, HTS, primary screen (AID 1508626;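 active = luciferase signal above three times the same-plate solvent-only control wells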;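 also: luciferase driven by Gal4-ERK5 fusion binding five Gal4 sites before minimal TATA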). As to conditions: HeLa Gal4-ERK5 transactivation, 18 h, at 5 µM, stronger effect = higher value.
Assay [15] is described as follows: galactose survival enhancers in mitochondrial complex I cybrids – cell-based, galactose medium, ATP luminescence, primary screen (AID 1645843;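 active = z-score of at least 1.8 in each of two replicates, scored against plate mean and spread of sample wells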;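 also: positive z means more ATP and so rescue of galactose-driven cybrid death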). Particulars: complex I mutant cybrid cells, 72 h, stronger effect = higher value.
Another assay concerns R275C/beta1. The assay is described as follows: BK channel mutant inhibitors and activators – cell-based, U2OS BacMam, thallium flux, beta subunits, selectivity assay, profiling panel (AID 1259406;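 active = thallium flux through the channel raised or lowered by more than 3 SD from vehicle-only wells, actives on both sides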;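 also: initial slope of Thallos dye fluorescence rise after thallium is added; log ratio against the mean of 0.3% DMSO vehicle wells on the same plate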). Particulars: U2OS BacMam BK variants, at 30 µM.
Another assay relates to R275C/beta2Delta. The description is as above. As to conditions: U2OS BacMam BK variants, at 30 µM.
Another assay relates to R275C/beta4. Described as above. Particulars: U2OS BacMam BK variants, at 30 µM.
In a further assay the test system is R275C/Slo1WT/beta2. The description is as above. Particulars: U2OS BacMam BK variants, at 30 µM.

Where “and” joins values, the source holds several entries; their conditions need not be identical. Equal values may be shown once. For some assays here: Entries with a potency or affinity are not part of this list. Calls of active or inactive are those of the source. Unless noted, no rule for the calls is given here.

What is called inhibition is the drop in the measured response relative to a control, in per cent.

Mitogen-activated protein kinase 7 (Homo sapiens), sequence (Q13164 whole entry, looked up, the tested form may be a part): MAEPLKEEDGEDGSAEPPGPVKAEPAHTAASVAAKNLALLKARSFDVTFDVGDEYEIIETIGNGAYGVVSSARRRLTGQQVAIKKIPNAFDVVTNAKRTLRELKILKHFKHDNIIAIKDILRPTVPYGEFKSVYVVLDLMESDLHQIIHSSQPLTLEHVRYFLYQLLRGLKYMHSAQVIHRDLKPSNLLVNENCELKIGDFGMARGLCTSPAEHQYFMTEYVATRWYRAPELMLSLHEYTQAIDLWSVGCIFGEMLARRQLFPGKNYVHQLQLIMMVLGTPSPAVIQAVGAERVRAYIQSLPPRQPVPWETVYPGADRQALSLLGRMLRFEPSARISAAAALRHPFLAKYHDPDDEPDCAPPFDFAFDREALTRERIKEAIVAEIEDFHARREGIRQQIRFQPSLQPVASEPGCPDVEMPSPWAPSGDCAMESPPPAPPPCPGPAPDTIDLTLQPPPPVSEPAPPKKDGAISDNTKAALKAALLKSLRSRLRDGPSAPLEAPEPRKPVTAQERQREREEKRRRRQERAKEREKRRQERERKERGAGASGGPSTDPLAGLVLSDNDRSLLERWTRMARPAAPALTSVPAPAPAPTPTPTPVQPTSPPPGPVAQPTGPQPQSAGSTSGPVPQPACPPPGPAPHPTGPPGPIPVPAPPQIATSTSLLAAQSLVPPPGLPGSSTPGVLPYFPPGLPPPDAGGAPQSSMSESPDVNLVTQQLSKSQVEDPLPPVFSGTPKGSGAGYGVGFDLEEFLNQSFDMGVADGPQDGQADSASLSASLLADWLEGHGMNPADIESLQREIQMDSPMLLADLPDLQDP

Take `Cc1ccc(C)c(OCCCC(C)(C)C(=O)O)c1`: the values for the inhibition in assay [1], in assay [10] and in assay [11] were 5.02%, 0.45% (inactive) and 1.05% (inactive), respectively. Moreover, the score in [2] is -0.33. The molecule further gave a rescue above control in assay [3] of 6.5. In addition, the cytochrome c release ratio in assay [4] stood at 0.86. In addition, the inhibition of aggregation in [5] was determined as 39.4%. The molecule also returned a glutamate uptake change in [6] of 0.82%. For the same molecule, the aggregation suppression score in assay [7] was -0.02. Moreover, the survival in [8] was 20.8 (inactive). Besides, the fluorescence ratio in assay [9] was 1.06 (inactive); in [12], 0.96 (inactive). Also, the mean signal in assay [13] was 239 (inactive). For the same molecule, the luciferase signal in [14] is 128 AU (inactive). Also, in assay [15], the z-score is 0.125 (inactive) and 0.18 (inactive). Further, the log fold change Tl+ flux with R275C/beta1 is 0.0657 (inactive); in the assay on R275C/beta2Delta, 0.0312 (inactive); with R275C/beta4, -0.0122 (inactive); in the assay with R275C/Slo1WT/beta2, 0.088 (inactive).
As to `Nc1ncn([C@@H]2O[C@H](CO)[C@@H](O)[C@H]2O)c(=O)n1`, the inhibition in [1] is -3.83%; in [10], 1.36% (inactive); in [11], 4.86% (inactive). Besides, in assay [2], the score is 1.31. For the same molecule, the rescue above control in [3] was 17.7. Moreover, in [4], the cytochrome c release ratio was 1.03. Besides, the inhibition of aggregation in assay [5] was 38.1%. Moreover, the glutamate uptake change in assay [6] was 3.18%. In assay [7], this molecule gave an aggregation suppression score of 1.25. Also, the fluorescence ratio is 1.02 (inactive) in assay [9] and 1.04 (inactive) in assay [12]. Also, the mean signal in [13] is 231 (inactive). For the same molecule, the luciferase signal in [14] was 60 AU (inactive). In assay [15], the z-score is -1.16 (inactive) and -0.05 (inactive). Also, the log fold change Tl+ flux in the assay on R275C/beta1 was 0.00104 (inactive); with R275C/beta2Delta it was 0.0218 (inactive); in the assay with R275C/beta4 it was 0.000291 (inactive); with R275C/Slo1WT/beta2, -0.00199 (inactive).
Take `N[C@@H](C(=O)N[C@@H]1C(=O)N2C(C(=O)O)=C(Cl)CS[C@H]12)c1ccccc1`: in assay [8], the survival was 9 (inactive) and 6.75 (inactive). The fluorescence ratio is 0.95 (inactive) in [9] and 0.91 (inactive) in assay [12]. For the same molecule, the results for the inhibition in assay [10] and in assay [11] were -4.59% (inactive) and 1.97% (inactive), respectively. Moreover, in assay [13], the mean signal was 277 (inactive). Further, the luciferase signal in [14] is 32 AU (inactive). Moreover, the log fold change Tl+ flux with R275C/beta1 was 0.0103 (inactive); in the assay on R275C/beta2Delta it was 0.0124 (inactive); in the assay on R275C/beta4 it was -0.0176 (inactive); with R275C/Slo1WT/beta2 it was -0.0279 (inactive).
Turning to `NC(=O)N1c2ccccc2CC(=O)c2ccccc21`, the fluorescence ratio in assay [9] was 0.99 (inactive); in assay [12] it was 0.97 (inactive). Further, the values for the inhibition in [10] and in assay [11] were -5.15% (inactive) and -2.41% (inactive), respectively. Besides, the mean signal in assay [13] was 241 (inactive). The luciferase signal in assay [14] was 56 AU (inactive). Further, the z-score in [15] was -1.62 (inactive) and -0.18 (inactive). The log fold change Tl+ flux in the assay on R275C/beta1 is 0.0898 (active); with R275C/beta2Delta, 0.1 (active); in the assay on R275C/beta4, -0.00127 (inactive); with R275C/Slo1WT/beta2 it was 0.048 (inactive).
`Clc1ccc2c(c1)C(N1CCNCC1)=Nc1ccccc1O2`: the inhibition is 0.62% in assay [1], -4.09% (inactive) in assay [10] and -1.24% (inactive) in [11]. This molecule also registered a score in assay [2] of 1.21. The molecule further registered a rescue above control in assay [3] of 6.68. The cytochrome c release ratio in assay [4] was determined as 0.82. Also, the inhibition of aggregation in [5] is -0.07%. The molecule further had a glutamate uptake change in assay [6] of 35.9%. Further, the aggregation suppression score in [7] was determined as 1.13. For the same molecule, the results for the fluorescence ratio in assay [9] and in assay [12] were 0.92 (inactive) and 0.96 (inactive), respectively. The mean signal in [13] was 211 (inactive). Further, in assay [14], the luciferase signal is 32 AU (inactive). The z-score in assay [15] is -1.01 (inactive) and 0.165 (inactive) and -1.17 (inactive). The log fold change Tl+ flux with R275C/beta1 is 0.123 (active); in the assay with R275C/beta2Delta, 0.0319 (inactive); in the assay on R275C/beta4 it was 0.0104 (inactive); in the assay with R275C/Slo1WT/beta2 it was 0.0256 (inactive).

(Values after PubChem BioAssay.)
